AMA1-RON2 inh = AMA1-RON2 (P. falciparum) interaction inhibition; AlphaScreen AMA1-biotinylated RON2 peptide binding; Potency, µM (titrated, usually from 58.2 µM), actives largely listed as inhibitors; hit rate 0.2% among 360,000; also: nearly all actives have a fitted effect of over 45% in size
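AMA1 (3D7) with his tag at 25 nM final met compounds first, then biotinylated RON2 peptide at 25 nM; detection used donor plus acceptor beads, 10 µg/mL apiece, read by AlphaScreen after 30 min at room temperature.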
Pf growth 48h = P. falciparum growth inhibition at 48 hours (one generation). P. falciparum luciferase growth in erythrocytes, 48 h. Potency, µM (highest dose often 28.7 µM), hits mostly inhibitors. hit rate 5.9% among 310,000. AID 504832
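Luciferase-expressing parasites in RBCs, 2% Hct / 0.1% parasitemia final; RPMI 1640 + 0.5% Albumax; 37 C, 5% CO2, one generation; luminescence read-out, lower signal = inhibition.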
SARS PLpro yeast = blocks SARS-CoV papain-like protease in a yeast assay. S. cerevisiae expressing SARS-CoV PLpro, growth rescue. Potency, µM (doses to about 32.9 µM), usual class: activators. hit rate 0.19% among 330,000. AID 485353; calls by dose curve; also: nearly all actives have a fitted effect of over 55% in size
Pf growth 96h = P. falciparum growth inhibition at 96 hours. P. falciparum luciferase reporter growth, 96 h. Potency, µM (series often up to 28.7 µM), usual class: inhibitors. hit rate 6.9% among 320,000. AID 504834
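Cell-based qHTS: luciferase-tagged P. falciparum in erythrocytes (2% hematocrit, 0.05% parasitemia final) incubated with compounds for 96 hours, 37 C, 5% CO2; luciferase detection reagent then added and luminescence measured.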
Hits are given with their value; [ ] = dose if it differs, or a comment. Rows were chosen to be rich in hits. Some 9.4% of all compounds tested hit in one or more screens of this group. Unless noted, calls follow the shape of the dose curve; as a rule, active = well fitted curve in the direction sought with a large enough effect; inconclusive = small, poorly fitted or top-dose-only effect, or another doubt; inactive = no such curve, though single readings can be large; an effect the other way counts as inactive or inconclusive.

What do the screens show for `CC(C)(C)OC(=O)N1CCC(CC2CC(c3ccc(Cl)cc3)=NO2)(C(=O)NCC2CCCCC2)CC1` (stereo not given)?
AMA1-RON2 inh: inactive; Pf growth 48h: inactive; SARS PLpro yeast: inactive; Pf growth 96h: inconclusive

What do the screens show for `Cc1cccc([C@@H]2[C@@H]3C(=O)N(Cc4ccccc4)C(=O)[C@@H]3[C@]3(Cc4ccccc4)C(=O)N(c4ccccc4)C(=O)N23)c1`?
AMA1-RON2 inh: inactive; Pf growth 48h: 10µM; SARS PLpro yeast: inactive; Pf growth 96h: 8.3µM

What do the screens show for `COc1ccc(Nc2cc(C)nc3ncnn23)c(OC)c1`?
AMA1-RON2 inh: inactive; SARS PLpro yeast: inactive; Pf growth 96h: 2.9µM

How did Cc1cccc(NC(=O)C2CCN(c3nccc(C)n3)CC2)c1 do in these assays?
AMA1-RON2 inh: inactive; SARS PLpro yeast: inactive; Pf growth 96h: inactive

Results for CCOC(=O)C1=C(C(=O)OCC)c2ccc(OC)c(OC)c2C1 ?
AMA1-RON2 inh: inactive

How did O=C(NCc1cc(C(F)(F)F)cc(C(F)(F)F)c1)C1CC(c2cccc([N+](=O)[O-])c2)=NO1 (stereo not given) do in these assays?
AMA1-RON2 inh: inactive; Pf growth 48h: inactive; SARS PLpro yeast: inactive; Pf growth 96h: inconclusive

Results for Cc1cccc(NC(=S)/N=C(\N)Nc2nc(C)c3ccc(C)cc3n2)c1 ?
AMA1-RON2 inh: inactive; Pf growth 48h: 13.1µM; SARS PLpro yeast: inactive; Pf growth 96h: inconclusive

Results for CCOC(=O)c1nccnc1C(=O)Nc1cccc(C(F)(F)F)c1 ?
AMA1-RON2 inh: inactive; Pf growth 48h: inactive; SARS PLpro yeast: inactive; Pf growth 96h: inconclusive

What do the screens show for `CCc1noc(C)c1C(=O)Nc1cc(S(=O)(=O)N(CC)CC)ccc1N1CCOCC1`?
AMA1-RON2 inh: inactive; Pf growth 48h: inconclusive; SARS PLpro yeast: inactive; Pf growth 96h: inconclusive

Results for COc1ccc(CNC(=O)C2Cc3c(-c4ccccc4Oc4ccccc4)ccnc3O2)cc1OC (stereo not given) ?
AMA1-RON2 inh: inactive

What do the screens show for `COc1cccc(CC(NC(C)=O)C(=O)NC2CCN(S(=O)(=O)c3cccc4ccccc34)CC2)c1` (stereo not given)?
AMA1-RON2 inh: inactive; SARS PLpro yeast: inactive; Pf growth 96h: 12µM

Results for O=C(NC1CCCCCC1)c1ccc([N+](=O)[O-])s1 ?
AMA1-RON2 inh: inactive; Pf growth 48h: inconclusive; SARS PLpro yeast: inactive; Pf growth 96h: 9.3µM

How did Cc1ccccc1NS(=O)(=O)c1ccc(C(=O)N2CCCCCC2)cc1 do in these assays?
AMA1-RON2 inh: inconclusive; Pf growth 48h: inactive; SARS PLpro yeast: inactive; Pf growth 96h: inactive

What do the screens show for `O=[N+]([O-])c1ccc(C(O)CN2CCN(C/C=C/c3ccccc3)CC2)cc1` (stereo not given)?
AMA1-RON2 inh: inactive; Pf growth 48h: 7.4µM; SARS PLpro yeast: inactive; Pf growth 96h: 4.1µM

How did CC(=O)O[C@@H]1[C@H](OC(=O)CC(C)C)c2c(ccc3ccc(=O)oc23)OC1(C)C do in these assays?
AMA1-RON2 inh: inactive; Pf growth 48h: inactive; SARS PLpro yeast: inactive; Pf growth 96h: inconclusive

How did COc1ccccc1N1CCN(C(=O)c2c(C)cc(=O)oc2C)CC1 do in these assays?
AMA1-RON2 inh: inactive; Pf growth 48h: inactive; SARS PLpro yeast: inactive

How did CC(CN1CCN(C/C=C/c2ccccc2)CC1)c1ccccc1 (stereo not given) do in these assays?
AMA1-RON2 inh: inactive; Pf growth 48h: inactive; SARS PLpro yeast: inactive; Pf growth 96h: inactive

What do the screens show for `CN(C)c1ccc(CNC(=O)C2(C)Cc3c(-c4ccc(N(C)C)cc4)ccnc3O2)cc1` (stereo not given)?
AMA1-RON2 inh: 11µM

How did COC(=O)C1=C(C)NC2=C(C(=O)CCC2)C1c1cn(Cc2ccc(Cl)cc2Cl)nc1-c1ccccc1 (stereo not given) do in these assays?
AMA1-RON2 inh: inactive; Pf growth 48h: 2.6µM; SARS PLpro yeast: inactive; Pf growth 96h: 1.9µM

What do the screens show for `Cc1ccc(NC(=O)CCN2C(=O)c3ccccc3C2=O)cc1`?
AMA1-RON2 inh: inactive; Pf growth 48h: inactive; SARS PLpro yeast: inactive; Pf growth 96h: 12µM

Results for Cc1ccc(S(=O)(=O)N2CCC(C(=O)NCCCN3CCCC3=O)CC2)cc1 ?
AMA1-RON2 inh: inactive; SARS PLpro yeast: inactive

How did Cc1ccc(-c2c[n+](CC(=O)Nc3cc(=O)n(C)c(=O)n3C)c3n2CCC3)cc1 do in these assays?
AMA1-RON2 inh: inactive; Pf growth 48h: 4.15µM; SARS PLpro yeast: inactive; Pf growth 96h: 1.17µM

Results for O=C(Nc1cc(C(F)(F)F)ccc1N1CCCC1)c1ccc2c(c1)OCO2 ?
AMA1-RON2 inh: inactive; Pf growth 48h: inconclusive; SARS PLpro yeast: inactive; Pf growth 96h: inactive

Results for Cc1ccc(C(=O)N2NC(c3ccccc3F)C3C(=O)N(c4cccc(C)c4)C(=O)C32)cc1 (stereo not given) ?
AMA1-RON2 inh: inactive; Pf growth 48h: inactive; SARS PLpro yeast: inactive; Pf growth 96h: 2.1µM

Results for CC(Oc1ccc(Cl)cc1Cl)c1nc(-c2ccc(NC(=O)c3ccncc3)cc2)no1 (stereo not given) ?
AMA1-RON2 inh: inactive; Pf growth 48h: 15µM; SARS PLpro yeast: inactive; Pf growth 96h: 9.3µM

Results for COc1ccc(OC)c(N/C(N)=N/c2nc(C)cc(C)n2)c1 ?
AMA1-RON2 inh: inactive; Pf growth 48h: inactive; SARS PLpro yeast: inactive; Pf growth 96h: inactive
